High-throughput results (PubChem BioAssay)
The list is not random: actives were taken first. Their share in the collection is about 28%.
CYP2C19 act – activators of human cytochrome P450 2C19; recombinant CYP2C19, luciferin-H EGE luminescence; hits give high values; 0 = fully inhibited enzyme, 1 = untreated enzyme; activation factor at 5 µM; 96,000 tested, under 10 active; AID 1025;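 active means activation factor of at least 2 at 5 µM in the primary screen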;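 further: 0 = wells with 2.5 mM tranylcypromine and 1 = vehicle-only wells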
Target sequence (P33261 whole entry, looked up): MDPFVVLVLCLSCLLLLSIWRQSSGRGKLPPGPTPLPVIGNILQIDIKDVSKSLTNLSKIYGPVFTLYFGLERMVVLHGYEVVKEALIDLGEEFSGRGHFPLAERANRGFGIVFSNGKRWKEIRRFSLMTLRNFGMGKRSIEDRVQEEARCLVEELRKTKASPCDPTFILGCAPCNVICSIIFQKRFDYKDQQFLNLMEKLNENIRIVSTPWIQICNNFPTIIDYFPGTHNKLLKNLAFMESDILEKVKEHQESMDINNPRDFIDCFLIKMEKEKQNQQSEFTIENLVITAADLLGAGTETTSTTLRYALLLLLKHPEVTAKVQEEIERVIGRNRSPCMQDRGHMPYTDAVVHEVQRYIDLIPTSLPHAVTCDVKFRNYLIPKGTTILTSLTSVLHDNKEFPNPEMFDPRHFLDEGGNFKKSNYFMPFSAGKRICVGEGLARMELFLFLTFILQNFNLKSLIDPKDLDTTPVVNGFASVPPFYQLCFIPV
CYP2C19 inh – blocks human cytochrome P450 2C19; CYP2C19 Supersomes, luciferin-H EGE luminescence, 30 min; inhibition, % at 5 µM; 21% of 96,000 active; AID 778; P33261;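 active means CYP2C19 inhibition above a set limit at 5 µM in the primary screen, cut at about 50% in these data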;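 further: plate controls were negative control wells for no effect and 2.5 mM tranylcypromine positive control for full effect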
PLK1 inh – PLK1 (human) kinase inhibition. AID 619. recombinant PLK1 kinase, TR-FRET peptide phosphorylation. inhibition, % at 10 µM. 0.53% of 97,000 active;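 active means inhibition of 50% or more in the single-concentration screen; inactive means inhibition below 50%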;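 further: 0% = DMSO max control and 100% = H-89 dihydrochloride min control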
CYP2C9 inhib – blocks human cytochrome P450 2C9; P11712; CYP2C9 Supersomes, luciferin-H conversion, luminescence; inhibition, % at 5 µM; 20% of 96,000 active; AID 777;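 active means blocking of liver enzyme CYP2C9 beyond about 50% at 5 µM, limit read from the data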
PLK1 PBD inh – blocks phosphopeptide binding to human Plk1 polo box domain; P53350; Plk1 PBD phosphopeptide binding, fluorescence polarization; inhibition, %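 (tested at about 20 µM)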; 0.13% of 97,000 active; AID 693; in the data active means inhibition above about 34%, passing the limit was not always enough
CYP2C9 act – activators of human CYP2C9; AID 1024; activation factor at 5 µM; P11712; recombinant CYP2C9, luciferin-H conversion, luminescence; hits give high values; factor 1 = untreated enzyme, 0 = blocked; 1.4% of 96,000 active;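 active means activation factor of 2 or more for CYP2C9 at a 5 µM dose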;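 further: 0 = sulfaphenazole-blocked wells and 1 = vehicle-only wells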
The depositor's hits bear a star; / = not tested or not shown.

SMILES	CYP2C19 act	CYP2C19 inh	PLK1 inh	CYP2C9 inhib	PLK1 PBD inh	CYP2C9 act
COc1ccc(C2(CNC(=O)c3ccc(OC)c([N+](=O)[O-])c3)CCOCC2)cc1OC	0.8	22	-3	17	-25	0.8
COc1cccc(OC)c1C(=O)N1CCN(S(=O)(=O)c2ccc(C)cc2)CC1	0.9	11	-6	35	1	0.6
O=C(Nc1nccs1)C1Cc2ccccc2CN1S(=O)(=O)c1ccc(F)cc1 (configuration not stated)	0.4	61*	-7	35	-8	0.6
O=C(NCc1ccco1)c1cnn2c(C(F)(F)F)cc(-c3ccccc3)nc12	1	1	-1	42	-7	0.6
CCOC(=O)c1ccc(NC(=S)Nc2ccccn2)cc1	0.9	8	-12	-6	0	1.1
O=C(Nc1nnc(C2CC2)s1)C1Cc2ccccc2CN1S(=O)(=O)c1ccccc1F (configuration not stated)	0.5	55*	-9	4	-3	1
CCOc1cc(C)c(Cl)cc1S(=O)(=O)N(CC)CC	0.5	53*	-9	-100	2	2*
CCCNC(=O)CN(CCc1ccccc1)S(C)(=O)=O	0.2	76*	-23	-9	-25	1.1
CCCCCCC(=O)Nc1nc(C)c(-c2csc(Nc3ccc(Cl)cc3)n2)s1	0.9	12	-7	27	10	0.7
O=C(Cn1c(SCC(=O)NC2CCCC2)nnc1-c1ccncc1)Nc1ccc2c(c1)OCO2	0.1	91*	-6	91*	-14	0.1
COc1ccc(CN(CCCN2CCOCC2)C(=O)Nc2ccccc2)cc1OC	0.8	25	-2	57*	15	0.4
CCOC(=O)C1=C(CC)Nc2ccccc2N=C1NC(=O)Nc1ccc(Cl)c(Cl)c1	0.4	58*	-9	94*	-12	0.1
CN(C)CCCN1C(=O)c2oc3ccc(F)cc3c(=O)c2C1c1cccnc1 (configuration not stated)	0.9	8	/	-10	/	1.1
O=C(COc1ccccc1Br)c1ccc(O)cc1O	0.3	66*	-8	62*	5	0.4
Cc1ccc2nsnc2c1N(S(C)(=O)=O)S(C)(=O)=O	0.4	63*	/	21	/	0.8
CCOC(=O)C1C(c2cc(OC)c(OC)c(OC)c2)NC(=S)NC1(O)C(F)(F)F (configuration not stated)	0.8	17	-13	2	-10	1
O=C(Nc1ccsc1C(=O)N1CCCCCC1)c1ccccc1	0.5	46	-9	26	-6	0.7
COc1cc(NC(=O)c2cccc(Cl)c2)c(OC)cc1NC(=O)CN1CCOCC1	1	-2	31	14	1	0.9
N#Cc1ccc(NC(=O)c2sc3cc(C(F)(F)F)cnc3c2-c2cccs2)cc1	1.1	-10	-81	62*	-6	0.4
CCCC(=O)Nc1nnc(COC)s1	1	-4	-13	18	-18	0.8
Nc1nnnn1CC(=O)OCc1cccc(Br)c1	0.6	36	/	-160	/	2.6*
N#Cc1ccc(C(c2nnnn2C2CCCC2)N2CCC(Cc3ccccc3)CC2)cc1 (configuration not stated)	0.4	56*	-5	26	-20	0.7
c1ccc(Cc2ccc(OCCn3cncn3)cc2)cc1	0	97*	-5	98*	-7	0
CN(C)c1nc(SCc2ccccc2Cl)nc2c1CCCC2	0.2	80*	-7	21	15	0.8
CCCCCCn1c(CN2CCCCC2CC)nc2c1c(=O)n(C)c(=O)n2C (configuration not stated)	0.9	6	/	18	/	0.8
SMILES	CYP2C19 act	CYP2C19 inh	PLK1 inh	CYP2C9 inhib	PLK1 PBD inh	CYP2C9 act
COc1ccc(OCCC(=O)OCC(=O)NC(=O)NC(C)(C)C)cc1	0.2	84*	1	83*	-19	0.2
CCCCNC(=O)Nc1cc(C(=O)OC)ccc1Cl	0.8	23	-1	-11	-11	1.1
CCOC(=O)N1CCC(NC(=O)CSCc2nc(-c3cccc(OC)c3)oc2C)CC1	0.4	57*	-15	67*	5	0.3
CCN(CC)C(=O)CSc1nc2cccnc2n1-c1ccccc1OC	0.9	6	-7	14	-17	0.9
COc1nc(-c2ccccc2)c2c(c1C#N)CC(C)(C)OC2	0.2	78*	-3	47	6	0.5
COc1ccc(CNC(=O)Nc2ccc(OC)cc2)cc1	0.4	59*	3	-9	-5	1.1
O=C(NCCCn1ccnc1)c1noc2c1CCc1ccccc1-2	0.2	83*	-5	50*	11	0.5
CCOC(=O)c1[nH]c2ccc(F)cc2c1NC(=O)C(C)N1CCc2cc(OC)c(OC)cc2C1 (configuration not stated)	0.1	91*	0	98*	14	0
Cc1cc(C)c(NC(=O)C2CC(=O)N(c3ccc4c(c3)OCCO4)C2)c(C)c1 (configuration not stated)	0.8	16	-12	20	4	0.8
CCCc1ccc(OCc2ccc(C(=O)N3CCN(c4ccccn4)CC3)o2)c(OC)c1	0.4	57*	-7	57*	-24	0.4
CCOC(=O)c1nn(-c2ccc(F)cc2)c(C)c1C(C)=O	0	99*	2	19	16	0.8
CCNc1nc(NC(C)C)nc(Oc2ccc(/C=N/O)cc2)n1	0.9	5	-1	69*	-13	0.3
CCOc1cc(N2CCOCC2)c(OCC)cc1NC(=O)c1cc(-c2ccco2)nc2ccccc12	0.7	32	/	27	/	0.7
O=C(NCCCc1ccccc1)c1ccc(Br)o1	0	96*	-7	51*	-25	0.5
Cn1c(=O)n(C)c2cc(NC(=O)c3cc4ccccc4o3)ccc21	0.9	9	-16	-16	-22	1.2
COC(=O)c1cccc(N2C(=O)C(Cl)=C(N3CCOCC3)C2=O)c1	0.4	61*	-9	49	-17	0.5
NC(=O)CSc1nnc(-c2cccc(S(=O)(=O)N3CCOCC3)c2)n1C1CCCCCC1	0.9	6	-8	48	-17	0.5
COC(=O)c1ccc(CSc2ncnc3c2nnn3-c2ccc(OC)cc2)o1	0.5	52*	/	56*	/	0.4
COC(=O)c1ccc(C)c(NC(=O)CN(c2ccc3c(c2)OCO3)S(C)(=O)=O)c1	0.3	70*	-8	69*	8	0.3
